The text below walks through data of PubChem BioAssay (NCI).

About 83,000 compounds went through this panel and 20% of them were active in at least one assay; those are over-represented in the sample as a whole.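 Note: values are percent growth. 100 is the growth of untreated cells, values between 100 and 0 indicate rising inhibition; between -100 and 0 indicates cell death.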 Values without a mark were called inactive. Activity calls are given as the source filed them. Rule for the calls: active = growth percent below 10; inactive = the rest.

Holding throughout (assay): NCI-60 one-dose screen, 48 h (100 = growth as untreated, 0 = no growth, -100 = all killed)
In test [1] the test system is SK-MEL-2 melanoma. Conditions: 10 µM unless noted.
The subject of test [2] is EKVX NSCLC. Conditions: 10 µM unless noted.
The test system of test [3] is SN12C renal. Conditions: 10 µM unless noted.
In test [4] the test system is UO-31 renal. The following applies: 10 µM unless noted.
The subject of test [5] is TK-10 renal. Conditions: 10 µM unless noted.
The test system of test [6] is CCRF-CEM leukemia. Conditions: 10 µM unless noted.
For test [7], the system named is MOLT-4 leukemia. Conditions: 10 µM unless noted.
For test [8], the system named is SR leukemia. Conditions: 10 µM unless noted.
Test [9] concerns RPMI-8226 leukemia. Conditions: 10 µM unless noted.
Test [10] has as its system OVCAR-8 ovarian. The following applies: 10 µM unless noted.
For test [11], the system named is OVCAR-5 ovarian. The following applies: 10 µM unless noted.
Test [12] deals with OVCAR-4 ovarian. The following applies: 10 µM unless noted.
For test [13], the system named is SK-OV-3 ovarian. Conditions: 10 µM unless noted.
For test [14], the system named is IGROV1 ovarian. The following applies: 10 µM unless noted.
Test [15] concerns OVCAR-3 ovarian. The following applies: 10 µM unless noted.
Test [16] deals with HS 578T breast. Conditions: 10 µM unless noted.
The test system of test [17] is ACHN renal. The following applies: 10 µM unless noted.
Test [18] deals with CAKI-1 renal. The following applies: 10 µM.
For test [19], the system named is A498 renal. The following applies: 10 µM unless noted.
The test system of test [20] is NCI/ADR-RES ovarian. The following applies: 10 µM unless noted.

Regarding `COc1cc(Cn2cc3c(c2)-c2onc(CO)c2CC3)cc(OC)c1OC`, the growth in test [1] was 90.2%; in [2] it was 90.3%; in test [3], 94.3%; in test [4], 68.4%; in test [5], 96.4%; in [6], 91.3%. Moreover, the growth was 95.8% in [7]; 71.8% in [8]; 79.1% in [9]; 98.7% in test [10]; 103% in test [11]; 98% in test [12]. Besides, the growth in test [13] is 112%; in test [14], 96.6%; in test [15], 99.4%; in test [16] it was 80.3%.

`CN1CCN(CC(=O)N(C)c2ccc(N=C(c3ccccc3)c3c(O)[nH]c4ccc(C#N)cc34)cc2)CC1`: the growth is 16.4% in test [1]; 63.4% in test [2]; 26.4% in test [3]; 23.9% in test [4]; 48.4% in test [17]; 20.2% in [18]. The growth in [19] was 27%; in test [6], 15.8%; in test [7] it was 8.12% (active); in test [8], 0.738% (active); in [9] it was 57.6%; in [10], 39.1%. The growth in [11] is 80.1%; in test [12], 48%; in test [13] it was -7.83% (active); in [14] it was 31%; in [15] it was 52.2%; in [16], -2.32% (active). The growth in test [20] was 106%.

With `O=C1c2ccccc2OC=C(c2ccccc2)N1CCCCN1CCCCC1`, the growth in test [1] is 69%; in [2], 39.5%; in test [3], 20.4%; in [4], 85.8%; in test [17], 104%; in [18], 101%. Further, the growth in [19] is 87.1%; in test [6] it was 43.9%; in [7], 60.6%; in [8], 65.2%; in test [9] it was 23.6%; in test [10], 51.7%. The growth was 101% in test [11]; 58.7% in test [12]; 13.2% in [13]; 73.7% in test [14]; 63.6% in test [15]; 75.1% in [16]. The growth in test [20] is 88.8%.
